High-throughput results (PubChem BioAssay)
Most compounds without a hit are left out; they make up all but 2.1% or so of the library.
BaF3 tox – counter-screen for JAK2V617F inhibitors: parental Ba/F3 viability inhibitors | inhibition, % at 5.6 µM | CellTiter-Glo ATP luminescence | 220,000 tested, 1.1% active | AID 1486;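 active = inhibition above a per-campaign cutoff, the mean inhibition of all tested compounds plus 3 SD, cut at about 27% in these data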;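 note: 0% = DMSO wells and 100% = JAK Inhibitor I control wells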
APP 5UTR inh – APP translation inhibition | SH-SY5Y APP 5'UTR-luciferase reporter, luminescence | inhibition, % at 2 µM | 190,000 tested, 0.82% active;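 active = inhibition above a set limit, derived from the sample mean plus 3 SD, cut at about 45% in these data; inconclusive = one replicate passes the limit while the other fails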
KLF5 inh – suppresses KLF5 promoter-driven expression. DLD-1 KLF5 promoter-luciferase reporter, luminescence. inhibition, % at 5 µM. 290,000 tested, 0.23% active;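 active = inhibition above a per-plate limit of that plate's mean compound inhibition plus 3 SD, cut at about 60% in these data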;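 note: 0% = DMSO wells and 100% = LY294002 at 200 µM; higher means less KLF5 promoter-driven luciferase light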
aSyn 5UTR inh – 5' untranslated region of α-synuclein, MLPCN primary screen | alpha-synuclein 5'UTR reporter, inhibitor activity | inhibition, % (tested at 7.5 µM) | 300,000 tested, 0.82% active; in the data active = inhibition above about 60%; inconclusive = no clear call, values can overlap the other calls;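 note: H4 neuroglioblastoma cells stably carrying SNCA 5'UTR luciferase fusion; 0% = DMSO wells and 100% = positive control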
Ba/F3 V617F tox – lowers viability of Ba/F3 cells expressing EpoR and JAK2V617F; ATP luminescence; inhibition, % at 5.6 µM; 220,000 tested, 1.1% active; AID 1446;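 active = inhibition above the campaign mean plus 3 SD over all tested compounds, cut at about 24% in these data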;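 note: cytokine-independent growth of Ba/F3 cells driven by EpoR plus mutant JAK2; 0% = DMSO-treated cells and 100% = JAK inhibitor I control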
IEC-6 tox-1 – IEC-6 cytotoxicity, counter-screen for KLF5 inhibitors; inhibition, % at 5 µM; luminescence viability; 290,000 tested, 0.78% active; AID 1825;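 note: 0% = plate median of test compound wells and 100% = cytotoxic reference compound wells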
KLF5 inh confirm – confirmation of KLF5 inhibitors; inhibition, % at 4 µM; DLD-1 KLF5 promoter firefly luciferase reporter, luminescence; shares compounds with KLF5 inh; 610 tested, 79% active; AID 1834;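 active = inhibition above a set limit taken from the earlier primary screen, cut at about 63% in these data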;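 note: 0% = DMSO wells and 100% = LY294002 at 200 µM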
IEC-6 tox-2 – kills rat IEC-6 cells in KLF5 counter-screen; shares compounds with KLF5 inh; IEC-6 rat intestinal cells, viability luminescence; inhibition, % at 4 µM; 610 tested, 56% active; AID 1905; in the data active = inhibition above about 23%;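 note: cells exposed to compounds for 48 hours before viability read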
IEC-6 tox confirm – confirmation of cytotoxic compounds in rat IEC-6 intestinal epithelial cells; inhibition, % at 5 µM; IEC-6 rat intestinal epithelial viability, luminescence; AID 1907; 1,900 tested, 63% active; shares compounds with IEC-6 tox-1;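 note: 0% = vehicle and 100% = reference cytotoxic drug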
Numbers without * were called inactive; ? = inconclusive; / = no result given. Cut-off read from the data, not from the text of the source, unless noted: active = inhibition above about 22%; inactive = the rest.

SMILES | BaF3 tox | APP 5UTR inh | KLF5 inh | aSyn 5UTR inh | Ba/F3 V617F tox | IEC-6 tox-1 | KLF5 inh confirm | IEC-6 tox-2 | IEC-6 tox confirm
COc1ccc(OC)c(Nc2c3c(nc4ccccc24)CCC3)c1 | / | / | 64* | 106* | / | 85* | 111* | 63* | 58*
CC(=O)c1ccc(NS(=O)(=O)c2cc(-c3cnc(C4CC4)o3)ccc2C)cc1 | / | / | -32 | 33 | / | 11 | / | / | /
CC(C)Cn1cc(Cl)c(=O)n(CC(C)C)c1=O | -1 | -2 | -11 | 7 | 4 | -3 | / | / | /
N/C(=N\OC(=O)c1ccc(Cl)cc1Cl)c1ccccn1 | 22 | -32 | 95* | 89* | 14 | 14 | 46 | 3 | /
COc1cc(C(=O)N2CCN(c3cccc(C)c3C)CC2)cc(OC)c1OC | 71* | 95* | 72* | ? | 70* | 82* | 75* | 59* | 58*
CC(=O)n1c2ccccc2c2ccccc21 | 5 | 4 | -27 | -7 | 1 | -11 | / | / | /
COc1cc(C(=O)Nc2sc3c(c2C(=O)O)CCC(C)C3)cc(OC)c1OC (stereo unspecified) | / | / | 74* | 56 | / | -6 | 20 | 5 | /
O=C(N/N=C/c1cc(Br)cc(Br)c1O)c1ccncc1 | -5 | 26 | 78* | 36 | 4 | 24* | 88* | 40* | 14
COc1ccc(C(=O)NC(=S)N2CCOCC2)cc1[N+](=O)[O-] | / | / | -10 | 4 | / | 4 | / | / | /
COc1ccc2c(c1)sc(N)[n+]2Cc1cc(C)cc2cccnc12 | 79* | 95* | 69* | 114* | 82* | 80* | 73* | 61* | 63*
COc1ccc(-n2nc(C(=O)NCC(=O)Nc3cc(OC)c(OC)c(OC)c3)c3ccccc3c2=O)cc1OC | / | / | 25 | 12 | / | 2 | / | / | /
O=C(CSc1n[nH]c(-c2ccccn2)n1)Nc1ccc(Cl)cc1 | / | / | 73* | 74* | / | 44* | 63* | 18 | 29*
Cc1noc(C)c1S(=O)(=O)N(CC(=O)NC1CCCC1)c1ccc(C(C)C)cc1 | / | / | -6 | 3 | / | -5 | / | / | /
Cc1ccc(CCNC(=O)C2CCC(=O)N2Cc2ccc(F)cc2)cc1 (stereo unspecified) | / | / | 5 | 0 | / | -5 | / | / | /
COc1ccc2nc(C)cc(SCC(=O)NNC(=O)COc3ccccc3)c2c1 | 1 | 0 | -6 | -8 | -4 | 0 | / | / | /
Cc1ccc(-c2csc3ncnc(SCc4ccc(C(=O)O)cc4)c23)cc1 | 0 | -2 | -11 | 13 | -1 | -14 | / | / | /
CCCCC(=O)NC(c1ccc(N(C)C)cc1)c1ccc2cccnc2c1O (stereo unspecified) | / | / | 85* | 62* | / | 62* | 88* | 64* | 86*
CCOc1ncccc1C(=O)N1CCN(c2cccc(C)c2C)CC1 | 81* | 95* | 73* | -15 | 81* | 86* | 85* | 60* | 54*
CC(=O)NC(c1ccc2ccccc2c1)c1ccc2cccnc2c1O (stereo unspecified) | / | / | 77* | 57 | / | 99* | 87* | 79* | 82*
CCOC(=O)c1[nH]c(C)c(C(=O)N2CCc3ccccc32)c1C | 85* | 96* | 77* | 90* | 81* | 92* | 80* | 62* | 55*
Cc1ccc(C=Nc2ccccc2C(N)=O)s1 | 67* | 16 | 63* | -36 | 66* | 81* | 60 | 32* | /
COc1cc(O)c(/C=N/NC(=O)c2ccncc2)c(OC)c1[N+](=O)[O-] | 5 | -19 | -3 | -8 | 1 | 1 | / | / | /
CCn1c(C)nc2cc(-c3nc4n(n3)Cc3ccccc3-4)ccc21 | 42* | 85* | 112* | 87* | 48* | 33* | 110* | 39* | 43*
CCc1nnc(NC(=O)c2ccc(S(=O)(=O)N3CCc4ccccc4C3)cc2)s1 | 1 | -12 | -22 | 6 | -4 | 4 | / | / | /
Cc1c(C(=O)OCCOC(C)C)[nH]c2c1C(=O)CC(c1ccco1)C2 (stereo unspecified) | 86* | 96* | 77* | 36 | 81* | 89* | 85* | 67* | 60*
SMILES | BaF3 tox | APP 5UTR inh | KLF5 inh | aSyn 5UTR inh | Ba/F3 V617F tox | IEC-6 tox-1 | KLF5 inh confirm | IEC-6 tox-2 | IEC-6 tox confirm
COc1ccc(-n2c(-c3ccccc3)cc3c2CCCC3=O)cc1 | 2 | 13 | -11 | -7 | 0 | 5 | / | / | /
COc1ccc(/C=C/C(=O)Oc2ccc(/C=N/NC(=O)c3ccncc3)cc2)cc1 | / | / | -6 | -12 | / | 1 | / | / | /
COc1cc(C(=O)N/N=C/c2sccc2C)cc(OC)c1OC | 84* | 92* | 70* | 114* | 80* | 89* | 86* | 63* | 65*
O=C(NC(Nc1nc2ccc([N+](=O)[O-])cc2s1)(C(F)(F)F)C(F)(F)F)c1ccccc1Cl | 81* | 66* | 77* | 86* | 100* | 76* | 87* | 90* | 97*
Cn1nc(-c2ccc(NCCO)c([N+](=O)[O-])c2)c2ccccc2c1=O | -4 | 3 | 11 | 45 | 4 | 1 | / | / | /
C(=N\Nc1nc2ccccc2[nH]1)/c1ccc2ncccc2c1 | 96* | / | 62* | 95* | 90* | 95* | 57 | 90* | 85*
CC(=O)NC(c1ccc(C)cc1)c1cc(Cl)c2cccnc2c1O (stereo unspecified) | / | / | 64* | ? | / | 94* | 83* | 69* | 69*
O=C(Nc1ccccn1)c1cc2ccccc2o1 | 7 | -86 | -34 | 42 | 0 | 6 | / | / | /
Cc1ccccc1OCCC(=O)Nc1ccc(Cl)cc1F | 7 | 6 | -13 | 15 | -1 | 8 | / | / | /
O=c1[nH][nH]c(C(F)(F)F)c1/C=N/N1CCOCC1 | 2 | 4 | 8 | 9 | -1 | 2 | / | / | /
O=C(Nc1ccc(Cl)cn1)c1cccc2c(Br)cccc12 | / | / | 62* | -41 | / | 82* | -10 | 14 | 14
N/C(=N\OC(=O)Cc1ccc(-c2ccccc2)cc1)c1ccncc1 | -1 | -12 | -1 | -1 | -3 | 3 | / | / | /
COCCCNC1=C(Cl)C(=O)c2ccccc2C1=O | 3 | / | -25 | -30 | 1 | 21 | / | / | /
CCCC(=O)NC(c1ccc(Cl)cc1)c1ccc2cccnc2c1O (stereo unspecified) | / | / | 78* | 47 | / | 40* | 82* | 77* | 67*
Cc1sc2ncnc(Nc3ccccc3)c2c1C | 7 | / | -20 | 8 | 2 | 8 | / | / | /
COc1ccc(N2C(=O)CCC(C(=O)O)C2c2ccc(F)cc2)cc1 (stereo unspecified) | 7 | -14 | -3 | -1 | 2 | 1 | / | / | /
